Reference: PubChem BioAssay
Records with an inconclusive call do not appear. Cut-off read from the data, not from the text of the source, unless noted: active = percent of DMSO control GFP below about 86%; inactive = the rest, inconclusive results apart.

test: rapamycin-like changes in RPL19A-GFP expression – cell-based, S. cerevisiae, multiplex flow cytometry, primary screen (AID 1862);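 note: lower values mimic rapamycin by blocking the RPL19A rise seen in DMSO cells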; details: S. cerevisiae RPL19A-GFP strain, flow cytometry fluorescence, 3 h; at 10 µM; stronger effect = lower value

Percent of DMSO control GFP, inactive:
C[C@]12CC[C@@H]3c4ccc(OS(=O)(=O)O)cc4CC[C@H]3[C@@H]1CCC2=O 90.6%
O=C1C2C3C=CC(C4CC34)C2C(=O)N1/N=C/c1ccc(-c2ccc([N+](=O)[O-])cc2)o1 (stereo not drawn) 103%
Cc1oc2ccc(OC(=O)c3cccs3)cc2c1C(=O)OC(C)C 91.2%
COc1ccc(CCN(C)CC(=O)Nc2cc(C)nc3ccccc23)cc1OC 108%
C[C@]12C=CC(=O)C=C1CCC1C3CC[C@](O)(C(=O)CO)[C@@]3(C)CC3OC312 (stereo partly drawn) 102%
c1ccc2c(c1)CCCC2C1=NCCN1 (stereo not drawn) 98.2%
C=CCc1cc(Cl)ccc1OCCOCCN(C)C 103%
COc1cc2c(cc1OC)C(Cc1ccc(O)cc1)N(C)CC2 (stereo not drawn) 99%
CCOc1ccc(C(=O)Nc2ccc(N3CCN(C(C)=O)CC3)cc2)cc1[N+](=O)[O-] 93%
OCCN(CCO)c1ccc2ccccc2c1 96.5%
COc1ccc(CN(C)CCc2ccccn2)cc1OC 104%
CC(=O)OCC1OC(n2ccc(=O)[nH]c2=O)C(O)C1O (stereo not drawn) 100%
CC(=O)N1N=C(c2cccs2)CC1c1ccc(C)o1 (stereo not drawn) 92.8%
Cc1cc(C)c2c(CCl)cc(=O)oc2c1 98.7%
NC12CC3CC(CC(C3)C1)C2 94.4%
CC12CCC(C(=O)N3CCCCC3)([C@H](Br)C1=O)C2(C)C (stereo partly drawn) 90.6%
CC(NCCC(c1ccccc1)c1ccccc1)c1ccccc1 (stereo not drawn) 92.6%
O=P(O)(O)CP(=O)(O)O 91.9%
CCCCC[C@H](O)/C=C/[C@@H]1[C@@H](C/C=C\CCCC(=O)OC)[C@@H](O)C[C@H]1O 97.4%
Cc1cc(C(C)(C)C)cc(C)c1CC1=NCCN1 93.7%
CC1CCCc2sc3ncn(N)c(=N)c3c21 (stereo not drawn) 103%
O=C1NC2(Nc3ccccc31)C(=O)Nc1ccc(Br)cc12 (stereo not drawn) 91.7%
Cc1cc(-c2ccccc2)nnc1NCCN1CCOCC1 102%
Cc1ccccc1OCC(O)CN1CCN(C)CC1 (stereo not drawn) 97.9%
COc1cc(/C=C/C(=O)N2CCCC2)cc(OC)c1OC 106%
CNCCCN1c2ccccc2CCc2ccccc21 93.3%
Nc1c2c(nc3ccccc13)CCCC2 89.5%
COc1ccc(C2C3C(C)=NN=C3CC(C)(O)C2C(C)=O)cc1 (stereo not drawn) 99.5%
O=c1c2ccccc2nnn1Cc1cccc2ccccc12 89.1%
CC1(C)CC(=O)C(C(=O)CCCCC(=O)C2C(=O)CC(C)(C)CC2=O)C(=O)C1 105%
COC(=O)c1ccc(CC(=O)c2ccc(O)cc2O)o1 93.5%
O=C(CCCCCCCC(=O)c1ccccc1)c1ccccc1 98.2%
CC(=O)OC[C@H]1O[C@@H](n2ncc(=O)[nH]c2=O)[C@H](OC(C)=O)[C@@H]1OC(C)=O 94.8%
CC1CNCCN1S(=O)(=O)c1cccc2cnccc12 (stereo not drawn) 95%
COc1cc(C2C(C(=O)c3ccc(C)o3)=C(O)C(=O)N2Cc2cccnc2)ccc1O (stereo not drawn) 102%
Cc1ccccc1NC(=O)C1c2ccccc2Oc2ccccc21 96.1%
COc1ccc(-c2coc3cc(O)cc(O)c3c2=O)cc1 88.2%
Nc1cccc(C(=O)O)c1 95.5%
CCN1CCN(C(=O)N[C@@H](C(=O)N[C@@H]2C(=O)N3[C@@H]2SC(C)(C)[C@@H]3C(=O)O)c2ccccc2)C(=O)C1=O 94.4%
COCCc1ccc(OCC(O)CNC(C)C)cc1 (stereo not drawn) 103%

test: TOR pathway GLN3 branch reporter MEP2-GFP changes – S. cerevisiae, multiplex flow cytometry, primary screen (AID 1867;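 active = GFP response, as percent of the DMSO control, above the screen-wide mean plus 3 SD, about 139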;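 note: median GFP channel fluorescence of barcode-gated MEP2-GFP cells measured by flow cytometry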); details: S. cerevisiae MEP2-GFP strain, 3 h, at 10 µM, stronger effect = higher value, 100% means same as DMSO wells

GFP response vs DMSO, inactive:
C[C@]12CC[C@@H]3c4ccc(OS(=O)(=O)O)cc4CC[C@H]3[C@@H]1CCC2=O 120%
COc1cc2c(cc1OC)C(Cc1ccc(O)cc1)N(C)CC2 (stereo not drawn) 127%
CCOc1ccc(C(=O)Nc2ccc(N3CCN(C(C)=O)CC3)cc2)cc1[N+](=O)[O-] 106%
CC(=O)N1N=C(c2cccs2)CC1c1ccc(C)o1 (stereo not drawn) 131%
NC12CC3CC(CC(C3)C1)C2 119%
CC12CCC(C(=O)N3CCCCC3)([C@H](Br)C1=O)C2(C)C (stereo partly drawn) 119%
CC(NCCC(c1ccccc1)c1ccccc1)c1ccccc1 (stereo not drawn) 122%
CCCCC[C@H](O)/C=C/[C@@H]1[C@@H](C/C=C\CCCC(=O)OC)[C@@H](O)C[C@H]1O 127%
Cc1cc(C(C)(C)C)cc(C)c1CC1=NCCN1 133%
O=C1NC2(Nc3ccccc31)C(=O)Nc1ccc(Br)cc12 (stereo not drawn) 127%
Cc1cc(-c2ccccc2)nnc1NCCN1CCOCC1 114%
Cc1ccccc1OCC(O)CN1CCN(C)CC1 (stereo not drawn) 115%
CNCCCN1c2ccccc2CCc2ccccc21 111%
Nc1c2c(nc3ccccc13)CCCC2 112%
O=c1c2ccccc2nnn1Cc1cccc2ccccc12 105%
CC1(C)CC(=O)C(C(=O)CCCCC(=O)C2C(=O)CC(C)(C)CC2=O)C(=O)C1 114%
COC(=O)c1ccc(CC(=O)c2ccc(O)cc2O)o1 119%
CC(=O)OC[C@H]1O[C@@H](n2ncc(=O)[nH]c2=O)[C@H](OC(C)=O)[C@@H]1OC(C)=O 114%
COc1cc(C2C(C(=O)c3ccc(C)o3)=C(O)C(=O)N2Cc2cccnc2)ccc1O (stereo not drawn) 119%
Cc1ccccc1NC(=O)C1c2ccccc2Oc2ccccc21 120%
COc1ccc(-c2coc3cc(O)cc(O)c3c2=O)cc1 99.9%
Nc1cccc(C(=O)O)c1 116%
CCN1CCN(C(=O)N[C@@H](C(=O)N[C@@H]2C(=O)N3[C@@H]2SC(C)(C)[C@@H]3C(=O)O)c2ccccc2)C(=O)C1=O 122%
